Laboratory results from PubChem BioAssay AID977607 (Broad Institute, 2014).
In all, about 1,500 compounds went through this assay and about 460 (31%) were called active. Not shown: some 1% with an inconclusive outcome.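 The calls were made as follows: active = curve reaches 40% activation over neutral controls at an AC40 no higher than the top valid tested concentration; inconclusive = no clear call, values can overlap the other calls; inactive = signal moving opposite to the expected increase, and the rest.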 Not all results are given here. Results with a measured potency or affinity are listed apart.

Test: activators of glucose-dependent insulin secretion, dose response, cell-based, INS-1E, Gaussia luciferase, luminescence, cherry-pick, set 2 (AID 977607);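 also: 0% = median of the plate neutral control wells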
Settings: INS-1E GLuc insulin secretion reporter, 2-3 h, stronger effect = higher value; at 35 µM, 100% = signal doubled over neutral wells unless noted

Max activation, inactive:
c1csc(-c2nc(NCC3CCCO3)c3ccccc3n2)c1 (centres undefined) 39.8% [at 11 µM, 100% = signal doubled over neutral wells]
Cn1nnnc1Sc1ncnc2scc(-c3ccc(F)cc3)c12 -12.9% [at 0.42 µM, 100% = signal doubled over neutral wells]
NC1=NC[C@H](Cc2ccccc2)N1CCCCC1CCCCC1 -33.4% [at 11 µM, 100% = signal doubled over neutral wells]
COc1ccc(C[C@H]2CN3C(=NC[C@@H]3Cc3ccccc3)N2CCNC(=O)CCC2CCCCC2)cc1 62.1%
Cc1cc(NS(=O)(=O)c2ccc(NC(=O)C(C)Oc3ccccc3Cl)cc2)no1 (centres undefined) -22.4% [at 0.015 µM, 100% = signal doubled over neutral wells]
CCOc1ccccc1CNC(c1ccccc1)c1ccccc1 -22.9% [at 11 µM, 100% = signal doubled over neutral wells]
COc1cc2ccc(C(C)=NNC(N)=S)cc2cc1OC -23.9% [at 0.135 µM, 100% = signal doubled over neutral wells]
C/C(=N\NC(=O)CO/N=C(\C)c1cccs1)c1ccc(N)cc1 -25.9%
O=C(Nc1ncn[nH]1)c1ccc(Cl)c(Cl)c1 -14.6% [at 0.135 µM, 100% = signal doubled over neutral wells]
CC(C)CCN1C(=O)CSCC1(C)C(=O)NC(C)C (centres undefined) -10.4%
Cc1cccn2cc(CNS(=O)(=O)c3ccc4ccccc4c3)nc12 34% [at 3.8 µM, 100% = signal doubled over neutral wells]
COCCn1c(=S)[nH]c2sc3c(c2c1=O)CCCC3 -29.9% [at 11 µM, 100% = signal doubled over neutral wells]
COc1cc(CN2CCC(n3nccc3NC(=O)C3CCOC3)CC2)ccc1F (centres undefined) -11.8%
COc1ccccc1-n1cnc2sc(C)c(C)c2c1=O 29.4% [at 11 µM, 100% = signal doubled over neutral wells]
COc1ccc(C2N(c3ccccc3)C(=O)C2(F)F)cc1OC (centres undefined) -13.7%
COc1ccc(S(=O)(=O)NC2CCCCC2)cc1C 14.2% [at 3.8 µM, 100% = signal doubled over neutral wells]
COc1ccc(C(=O)OCC(=O)NC(=O)NC2CCCC2)cc1OC -7.36% [at 0.005 µM, 100% = signal doubled over neutral wells]
CCSc1nnc2ccc(-c3ccc(C)cc3)nn12 18.5% [at 0.015 µM, 100% = signal doubled over neutral wells]
O=C(COc1ccccc1)Nc1ccccc1C(=O)NC1CC1 -11.7% [at 0.046 µM, 100% = signal doubled over neutral wells]
O=C(CC(c1ccccc1)c1ccco1)N1CCOCC1 (centres undefined) 18.9% [at 1.2 µM, 100% = signal doubled over neutral wells]
CC(=O)c1c(O)c2cccc3c2n(c1=O)CCC3 -22.5% [at 0.046 µM, 100% = signal doubled over neutral wells]
Cc1ccccc1S(=O)(=O)N1CC(=O)N2[C@@H](CO)[C@H](c3ccc(C#CCC4CCCC4)cc3)[C@@H]2C1 276% [at 35 µM]
CCC(=O)Nc1cc(C(C)(C)C)ccc1C(C)=O -23.6% [at 0.135 µM, 100% = signal doubled over neutral wells]
O=C(c1cccs1)N(Cc1ccccn1)Cc1ccco1 -16.4% [at 0.015 µM, 100% = signal doubled over neutral wells]
CN1CCN(c2ccc(CNC(=O)C3(C)Cc4c(-c5ccccc5)ccnc4O3)cc2)CC1 (centres undefined) -21.2% [at 0.005 µM, 100% = signal doubled over neutral wells]
CNC(=O)c1[nH]nc2c1CCc1cc(OC)ccc1-2 -16.9% [at 0.005 µM, 100% = signal doubled over neutral wells]
COc1ccc2c(c1)CCc1cc(C(=O)O)sc1-2 -25.3% [at 0.135 µM, 100% = signal doubled over neutral wells]
Cc1cc(C)nc(NC(N)=NCCc2c[nH]c3ccccc23)n1 -23.4% [at 0.046 µM, 100% = signal doubled over neutral wells]
COc1cc(C(F)(F)F)c(C(=O)NCc2cccc(Cl)c2)cn1 -11.8%
COC(=O)C1=C(C)N(Cc2ccc(C(F)(F)F)cc2)C(=NCC2CC2)NC1c1ccccc1 (centres undefined) -21% [at 3.8 µM, 100% = signal doubled over neutral wells]
CCN(CC)CCCN=C1N[C@@H](c2ccccc2)C(C(=O)OC)=C(C)N1CC -23.5% [at 3.8 µM, 100% = signal doubled over neutral wells]
CCCCN(Cc1nc2ccccc2c(=O)[nH]1)C(=O)c1nn(C)c(=O)c2ccccc12 -30.4% [at 0.0016 µM, 100% = signal doubled over neutral wells]
Clc1cc(NC2CCCCC2)ncn1 -22.5% [at 11 µM, 100% = signal doubled over neutral wells]
CC(C)c1cc(C(C)C)n2nc(N)nc2n1 24.3%
COCCOC(=O)C1=C(C)NC(=O)N(C(C)=O)C1c1ccc(Cl)cc1 (centres undefined) -26.3% [at 3.8 µM, 100% = signal doubled over neutral wells]
NC1=NC(=O)C(Cc2ccc(F)cc2)S1 (centres undefined) -13% [at 0.015 µM, 100% = signal doubled over neutral wells]
CCCNC(=O)C1(C)CCN(C(=O)c2cccc(C(F)(F)F)c2)C1 (centres undefined) -15.8% [at 0.135 µM, 100% = signal doubled over neutral wells]
O=C(c1ccccc1F)N1CCCC(N2CCN(Cc3ccc4c(c3)OCO4)CC2)C1 (centres undefined) -12.4% [at 0.0016 µM, 100% = signal doubled over neutral wells]
CCCCc1nnc2c(N(C)S(=O)(=O)c3ccccc3)nc3ccccc3n12 -17.8% [at 0.015 µM, 100% = signal doubled over neutral wells]
Cc1cccc(N2CCN(C(=O)c3cccn4c(=O)c5c(C)c(C)sc5nc34)CC2)c1C -13.3% [at 0.046 µM, 100% = signal doubled over neutral wells]
COC(=O)C1CCN(c2cc(Cl)nc(N)n2)CC1 30.9%
NC(=O)c1cc2cc(Cl)ccc2o/c1=N/NC(=O)c1cccs1 -12.9% [at 0.135 µM, 100% = signal doubled over neutral wells]
N#CCCN(Cc1ccccc1)C(=O)c1cccs1 -20.9% [at 11 µM, 100% = signal doubled over neutral wells]
CCOC(=O)c1cc(CC)sc1NC(=O)COC(=O)c1cnccn1 -18.2% [at 0.005 µM, 100% = signal doubled over neutral wells]
CCOc1ncccc1C(=O)NCc1cccc(OC)c1 -19.1% [at 0.0016 µM, 100% = signal doubled over neutral wells]
COc1cccc(CNC(=O)c2cccnc2Sc2ccccc2)c1 -18.8% [at 0.0016 µM, 100% = signal doubled over neutral wells]
CCOc1ccc(CCNC(=O)COC(=O)c2nccnc2N)cc1OCC 16.3% [at 0.42 µM, 100% = signal doubled over neutral wells]
C/C(Cl)=C\Cn1c(N2CCCC2)nc2c1c(=O)[nH]c(=O)n2C -16.5% [at 0.0016 µM, 100% = signal doubled over neutral wells]
COc1ccc(NC(=O)Cc2c(SC)c3ccccc3n2Cc2ccccc2)cc1 28.7% [at 1.2 µM, 100% = signal doubled over neutral wells]
CCCCC(=O)N(C)c1c(CC)nc2c(OCc3ccc(C(F)(F)F)cc3)cccn12 -15.2%
CCc1nc2c(OCc3ccccc3C(=O)OC)cccn2c1N(C)C(=O)c1ccncc1 -29.4%
C[C@@H]1CN([C@H](C)CO)S(=O)(=O)c2ccc(-c3ccc(C#N)cc3)cc2O[C@H]1CN(C)C 15.6% [at 0.046 µM, 100% = signal doubled over neutral wells]
C[C@@H]1CN([C@@H](C)CO)C(=O)c2cccc(NC(=O)Nc3ccc(C(F)(F)F)cc3)c2O[C@H]1CN(C)Cc1ccc(Cl)c(Cl)c1 -26.5% [at 11 µM, 100% = signal doubled over neutral wells]
COCC(=O)N(C)C[C@H]1Oc2cc(Br)ccc2S(=O)(=O)N([C@H](C)CO)C[C@H]1C -5.77% [at 0.046 µM, 100% = signal doubled over neutral wells]
C[C@@H]1CN([C@H](C)CO)C(=O)c2cc(C#CCN(C)C)cnc2O[C@H]1CN(C)S(=O)(=O)c1cn(C)cn1 31.4% [at 0.015 µM, 100% = signal doubled over neutral wells]
C[C@H]1CN([C@@H](C)CO)C(=O)c2ccccc2-c2ccccc2CO[C@@H]1CN(C)Cc1cccc(C(F)(F)F)c1 -39% [at 11 µM, 100% = signal doubled over neutral wells]
C[C@H](CO)N1C[C@H](C)[C@@H](CN(C)C(=O)CC2CC2)Oc2cc(C#CC(C)(C)O)ccc2S1(=O)=O 36.4% [at 0.046 µM, 100% = signal doubled over neutral wells]
C[C@H]1CN([C@@H](C)CO)C(=O)c2ccccc2-c2ccccc2CO[C@@H]1CN(C)Cc1ccc(Cl)c(Cl)c1 -38.4% [at 3.8 µM, 100% = signal doubled over neutral wells]
C[C@@H]1CN([C@H](C)CO)C(=O)c2cc(C#CCc3ccccc3)cnc2O[C@H]1CN(C)C(=O)C1CCC1 25.2% [at 0.015 µM, 100% = signal doubled over neutral wells]
